Screens deposited in PubChem by NMMLSC.
MEP2-GFP yeast: yeast TOR pathway MEP2-GFP modulation; GFP response vs DMSO, % at 10 µM; S. cerevisiae MEP2-GFP strain, flow cytometry GFP, 3 h; 100% = DMSO control level; 0.51% of 330,000 active;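 active means GFP response versus DMSO above a set limit, roughly screen mean plus 3 SD, cut at about 180% in these data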;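 further: median GFP fluorescence of the barcode-gated MEP2-GFP cells per well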
CIT2 TOR yeast: modulators of TOR pathway CIT2-GFP in S. cerevisiae; S. cerevisiae CIT2-GFP strain, flow cytometry, 3 h; 100 means same as DMSO wells; GFP response vs DMSO, % at 10 µM; AID 2029; 0.065% of 320,000 active;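 active means GFP response relative to DMSO above a set limit, near the screen mean plus 3 SD, cut at about 150% in these data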;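 further: ratio of well median GFP fluorescence to mean of DMSO wells on the plate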
DSG3 Ab inh: human desmoglein-3 autoantibody binding inhibition; P32926; DSG3-coupled beads, scFv-anti-DSG3-GFP binding, flow cytometry; active compounds read low; binding (percent of control), % at 10 µM; 0.48% of 310,000 active; AID 588358;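 active means binding more than 3 SD below its plate's average and above zero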;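 further: hits lower antibody fragment binding to DSG3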
Target sequence (P32926 whole entry, looked up, the tested form may be a part): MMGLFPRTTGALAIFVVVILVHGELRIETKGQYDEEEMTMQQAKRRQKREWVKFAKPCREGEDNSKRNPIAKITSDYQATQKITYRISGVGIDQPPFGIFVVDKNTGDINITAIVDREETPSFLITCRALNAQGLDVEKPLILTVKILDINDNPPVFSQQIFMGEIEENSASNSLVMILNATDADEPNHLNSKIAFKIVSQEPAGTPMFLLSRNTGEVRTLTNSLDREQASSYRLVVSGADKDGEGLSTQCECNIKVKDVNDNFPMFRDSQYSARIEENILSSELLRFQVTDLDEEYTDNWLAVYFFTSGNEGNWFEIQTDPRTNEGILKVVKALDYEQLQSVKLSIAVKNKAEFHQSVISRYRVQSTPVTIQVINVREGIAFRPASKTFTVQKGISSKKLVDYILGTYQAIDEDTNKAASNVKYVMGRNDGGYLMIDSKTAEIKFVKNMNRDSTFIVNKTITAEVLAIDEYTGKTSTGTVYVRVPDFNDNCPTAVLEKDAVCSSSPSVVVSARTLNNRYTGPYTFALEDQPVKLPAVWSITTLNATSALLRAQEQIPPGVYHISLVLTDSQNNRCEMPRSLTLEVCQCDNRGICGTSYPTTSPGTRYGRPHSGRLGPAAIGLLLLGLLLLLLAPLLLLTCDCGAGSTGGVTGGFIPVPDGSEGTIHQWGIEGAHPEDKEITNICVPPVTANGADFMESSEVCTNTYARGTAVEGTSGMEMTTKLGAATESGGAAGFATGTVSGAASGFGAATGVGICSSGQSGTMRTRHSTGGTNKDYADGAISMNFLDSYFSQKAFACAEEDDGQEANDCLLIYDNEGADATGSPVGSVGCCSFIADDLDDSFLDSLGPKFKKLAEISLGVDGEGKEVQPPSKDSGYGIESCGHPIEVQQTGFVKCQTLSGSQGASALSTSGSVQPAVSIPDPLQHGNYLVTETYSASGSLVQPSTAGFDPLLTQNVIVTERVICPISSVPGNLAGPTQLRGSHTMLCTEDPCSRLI
RPL19A-GFP yeast: yeast TOR pathway RPL19A-GFP modulation; S. cerevisiae RPL19A-GFP strain, flow cytometry, 3 h; active compounds read low; percent response vs DMSO, % at 10 µM; 0.3% of 330,000 active;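 active means percent response vs DMSO below 50%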;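 further: median channel GFP fluorescence of the barcoded RPL19A-GFP strain; ratio of sample median GFP to plate DMSO average so 100% = DMSO; lower means less RPL19A-GFP as with rapamycin TOR inhibition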
AGP1-GFP MLPCN: yeast TOR pathway AGP1-GFP modulation; AID 2066; 0.02% of 320,000 active; GFP response vs DMSO, % at 10 µM; S. cerevisiae AGP1-GFP multiplex flow cytometry, 3 h; GFP as percent of DMSO wells;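 active means GFP response relative to DMSO above a set limit, near screen average plus 3 SD, cut at about 150% in these data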;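 further: median GFP channel fluorescence of the gated AGP1 strain per well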
LAP4 TOR yeast: modulators of TOR pathway LAP4-GFP in S. cerevisiae. GFP response vs DMSO, % at 10 µM. 0.34% of 320,000 active. S. cerevisiae LAP4-GFP multiplex, flow cytometry GFP, 3 h; median GFP as percent of DMSO wells;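 active means GFP response vs DMSO above a set limit, about the screen mean plus 3 SD, cut at about 150% in these data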
LAP4 cherry2: second confirmation of modulators of TOR reporter LAP4-GFP in yeast; shares compounds with LAP4 TOR yeast; S. cerevisiae LAP4-GFP strain, flow cytometry GFP, 3 h; GFP response vs DMSO, % at 10 µM; 20% of 590 active; AID 2621;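 active means GFP signal as percent of the solvent control above about 150%, meaning raised reporter expression, limit read from the data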;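 further: ratio of well median GFP fluorescence to plate DMSO mean so 100% = DMSO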
MEP2 cherry2: reconfirmed MEP2-GFP TOR pathway modulator in yeast. 10% of 590 active. S. cerevisiae MEP2-GFP strain, flow cytometry GFP, 3 h. AID 2622. GFP response vs DMSO, % at 10 µM. shares compounds with LAP4 TOR yeast;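 active means GFP signal above 150% of the solvent control wells, that is a rise of more than half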;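 further: median channel GFP fluorescence of all gated yeast cells per well; ratio of median GFP to plate DMSO average so 100% = DMSO level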
RPL19A-GFP pick2: yeast RPL19A-GFP TOR reporter modulation, second cherry pick. shares compounds with LAP4 TOR yeast. S. cerevisiae RPL19A-GFP strain, flow cytometry GFP, 3 h; active compounds read low; 100% means same as DMSO wells. GFP response vs DMSO, % at 10 µM. 3% of 590 active;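 active means under 65% GFP response relative to DMSO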;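 further: median GFP channel fluorescence per well over the all cells gate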
CIT2-GFP pick2: second confirmation of modulators of TOR reporter CIT2-GFP in yeast; shares compounds with LAP4 TOR yeast; S. cerevisiae CIT2-GFP strain, flow cytometry GFP, 3 h; DMSO control wells read 100%; GFP response vs DMSO, % at 10 µM; 8% of 590 active; AID 2624;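 active means GFP response vs DMSO above about 150%, limit read from the data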;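 further: median green fluorescence per well over all gated yeast cells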
AGP1-GFP pick2: yeast AGP1-GFP TOR reporter modulation, second cherry pick; shares compounds with LAP4 TOR yeast; S. cerevisiae AGP1-GFP strain, flow cytometry GFP, 3 h; percent response vs DMSO, % at 10 µM; 590 tested, under 10 active;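 active means over 150 percent of DMSO response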;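 further: median GFP channel fluorescence over all cells without mother daughter split; sample median GFP divided by mean DMSO control so 100% equals DMSO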
s288c autofluor: yeast s288c autofluorescence artifact, counter-screen; S. cerevisiae s288c, 520 nm autofluorescence, flow cytometry, 3 h; active compounds read high; zero means same as solvent-only cells; 610 tested, under 10 active; AID 2757; shares compounds with LAP4 TOR yeast; fluorescence change (kMESF span) at 33 µM;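 active means fluorescence span over the dose series, or activity score, above about 33, limit read from the data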
Numbers without * were called inactive; x = not tested or not shown. The list is not random: actives were taken first. Their share in the collection is about 1.2%.

SMILES | MEP2-GFP yeast | CIT2 TOR yeast | DSG3 Ab inh | RPL19A-GFP yeast | AGP1-GFP MLPCN | LAP4 TOR yeast | LAP4 cherry2 | MEP2 cherry2 | RPL19A-GFP pick2 | CIT2-GFP pick2 | AGP1-GFP pick2 | s288c autofluor
CCCNC(=O)C(Cc1ccccc1)NC(=O)Cc1ccccc1 (configuration not stated) | 88 | 107 | 104 | 99 | 99 | 99 | x | x | x | x | x | x
C/C(=N/OCC(=O)NCCCCCCNC(=O)CO/N=C(/C)c1cccs1)c1cccs1 | 93 | 91 | 104 | 96 | 90 | 86 | x | x | x | x | x | x
Cc1[nH]c(-c2ccccn2)nc(=S)c1Cl | 93 | 86 | 94 | 94 | 85 | 267* | x | x | x | x | x | 0.4
O=C(O)c1ccccc1NS(=O)(=O)c1ccc(NN=Cc2ccccc2F)c([N+](=O)[O-])c1 | 88 | 90 | x | 92 | 92 | 99 | x | x | x | x | x | x
CC(CN1CCCC1)OC(=O)c1ccc(Cl)cc1 (configuration not stated) | 107 | 103 | 106 | 107 | 101 | 88 | x | x | x | x | x | x
COC1=C(N)C(=O)c2nc(-c3nc(C(=O)O)c(C)c(-c4ccc(OC)c(OC)c4O)c3N)ccc2C1=O | 132 | 71 | x | 60 | 67 | 218* | 309* | 252* | 95 | 349* | 98 | x
COc1ccccc1C(=O)NNC(=S)NC(=O)c1ccco1 | 123 | 89 | 98 | 88 | 102 | 268* | 335* | 180* | 110 | 138 | 117 | 3.8
CCc1noc(C)c1C(=O)NNC(=O)COc1cc(C)ccc1C | 102 | 92 | 98 | 94 | 96 | 98 | x | x | x | x | x | x
O=C1N=C(N2C=CC(=C3C=CNC=C3)C=C2)/C(=C/N=NC(=O)c2ccccc2O)S1 | 98 | 107 | 107 | 103 | 107 | 102 | x | x | x | x | x | x
O=C(Cn1cccc1C(=O)c1ccccc1)NCCC1=CCCCC1 | 158 | 98 | 102 | 51 | 23 | 90 | 99 | 100 | 98 | 110 | 106 | x
Cc1ccc(N=c2ssnc2Cl)cc1 | 99 | 81 | x | 89 | 78 | 163* | 141 | 117 | 95 | 117 | 96 | 0.8
O=C(Nc1cccc([N+](=O)[O-])c1)NC1CCCCCCC1 | 99 | 91 | 116 | 100 | 92 | 66 | x | x | x | x | x | x
Cc1cc(-c2cc(C(=O)Nc3ccccc3)on2)nc(NCC2CC2)n1 | 92 | 96 | 102 | 98 | 87 | 108 | 102 | 121 | 103 | 104 | 105 | x
COc1cc(N=c2ssnc2Cl)c(OC)cc1Cl | 93 | 91 | 85* | 90 | 73 | 162* | 159* | 117 | 91 | 111 | 90 | 0.4
O=C(N/N=C/c1ccccc1)c1ccco1 | 98 | 102 | x | 98 | 108 | 119 | x | x | x | x | x | x
O=C(c1ccc(OC2CCN(CCCc3ccccc3)CC2)cc1)N1CCCC1 | 95 | 104 | 95 | 96 | 98 | 86 | x | x | x | x | x | x
CC(C)c1ccc(S(=O)(=O)N2CCN(C(=O)c3ccncc3)CC2)cc1 | 105 | 103 | x | 102 | 107 | 112 | x | x | x | x | x | x
O=C(O)c1ccc(C2SCC(=O)N2Cc2ccco2)cc1 (configuration not stated) | 101 | 98 | 99 | 95 | 101 | 96 | x | x | x | x | x | x
COc1ccc(-c2cc(C(F)(F)F)nc(S(C)(=O)=O)n2)cc1 | 146 | 84 | 87 | 97 | 114 | 155* | x | x | x | x | x | 0.62
